Test results published in PubChem BioAssay (NCI).
Several values for one entry are separate records, joined by “and”; a condition that tells them apart may be missing. Equal entries are not always repeated. This is part of a sample that, as a whole, favours compounds with a hit. Of some 79,000 tested, about 15% had one in any assay. Some compounds were tested as several samples or in several runs, with calls that do not always agree. Activity calls are given as the source filed them. Rule as the data show it: active = growth inhibition above about 70%; inactive = the rest.

Columns and labels:
[1] = NCI Yeast Anticancer Drug Screen. Data for the rad50 strain (AID 155);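 also: 0% = growth of vehicle-only cultures of the same strain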; conditions: S. cerevisiae rad50 strain growth inhibition; at 50.0 µM; stronger effect = higher value
How it was run: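 Cells are treated with compound, grown, and their growth is then scored against vehicle-only cultures of the same repair-deficient yeast strain.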

[2] = NCI Yeast Anticancer Drug Screen. Data for the mec2-1 strain (AID 157); conditions: S. cerevisiae mec2-1 strain, at 50.0 µM, stronger effect = higher value
How it was run: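 Growth inhibition is read against vehicle-treated controls after compound exposure of the mec2-1 yeast strain, which is defective in DNA damage repair or cell cycle control.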

[3] = NCI Yeast Anticancer Drug Screen. Data for the sgs1 mgt1 strain (AID 161);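 also: 0% = growth of cultures given vehicle only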; conditions: S. cerevisiae sgs1 mgt1 strain, at 50.0 µM, stronger effect = higher value
How it was run: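 Percent growth inhibition was derived by comparing compound-exposed mutant yeast with vehicle-exposed cultures. The strain carries alterations in DNA damage repair.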

[4] = NCI Yeast Anticancer Drug Screen. Data for the cln2 rad14 strain (AID 165);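 also: 0% = growth equal to vehicle treated cultures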; conditions: S. cerevisiae cln2 rad14 strain, at 50.0 µM, stronger effect = higher value
How it was run: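 Growth inhibition, relative to vehicle-treated controls, is the read-out. The test organism is a yeast strain with defined genetic alterations, cln2 rad14.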

[5] = NCI Yeast Anticancer Drug Screen. Data for the bub3 strain (AID 167); conditions: S. cerevisiae bub3 mutant strain, at 50.0 µM, stronger effect = higher value
How it was run: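 Part of a panel of yeast mutants defective in DNA damage repair or cell cycle regulation. Each strain is grown with compound, and inhibition is calculated relative to solvent-treated cultures.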

[6] = NCI Yeast Anticancer Drug Screen. Data for the mlh1 rad18 strain (AID 175); conditions: S. cerevisiae mlh1 rad18 strain growth inhibition; at 50.0 µM; stronger effect = higher value
How it was run: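 Cells of a genetically altered yeast strain, deficient in DNA damage repair, were treated with compound. Their growth was then compared with that of vehicle-treated cultures to give inhibition.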

Measured: growth inhibition

Nc1cccc2cc(S(=O)(=O)O)ccc12
inactive: [1] 10.6% and -6.9% | [2] 22.9% and -9.85% | [3] -24.9% and -1.25% | [4] -2.75% and -50.2% | [5] -1.65% and -11.9% | [6] -5.5% and -35.7%

CCCCCCCC/C=C\CCCCCCCCOCC(O)CO (configuration not stated)
inactive: [1] -8.65% and -26.1% | [2] -25.6% and -20.9% | [3] -1.8% and -4% | [4] -17.9% and 3.35% | [5] -25.4% and -31.6% | [6] -27.6% and -20.8%

CC(CCC(=O)O)(c1ccc(O)cc1)c1ccc(O)cc1
inactive: [1] 10.4% and -8.8% | [2] -0.85% and -15.6% | [3] -12.8% and -51.6% | [4] -44.4% and -33.4% | [5] -2.7% and -17.2% | [6] 22.8% and -15.6%

C=C1C(=O)OC2C1CCC(C)C1CCC(=O)OC12C (configuration not stated)
inactive: [1] 50.9% and -7.2% | [2] 58.8% and -1.4% | [3] 43.1% and 17.2% | [4] 35% and 18.6% | [5] 64% and 13.6% | [6] 54.5% and 3.8%

COc1cc(C2c3cc4c(cc3C(OC(=O)c3ccc[n+](C)c3)C3COC(=O)C23)OCO4)cc(OC)c1OC (configuration not stated)
inactive: [1] -16.2% and -3.1% | [2] -11.3% and 8.1% | [3] -11.3% and 2.3% | [4] -17.5% and -1.65% | [5] 13.1% and 41.8% | [6] 5.45% and 9.45%

Cc1ccc(C(C)CCCO)cc1 (configuration not stated)
inactive: [1] -11.6% and 6.8% | [2] -15.4% and -21.8% | [3] -16.8% and -6.55% | [4] -6.55% and -2.3% | [5] -22.2% and -6.35% | [6] -23.9% and -25.9%

O=S(=O)(O)CCO
inactive: [1] 13.6% and -1.9% | [2] -8.35% and -8.7% | [3] 20.7% and 9.75% | [4] 19.1% and 16.2% | [5] 0.3% and -3.5% | [6] 2.25% and 28%

Nc1ccc(O)c2c1C(=O)c1c(O)ccc(N)c1C2=O
inactive: [1] 59.8% and 13.4% | [2] 11.4% and -13.4% | [3] 16.4% and -0.55% | [4] -16.1% and -0.65% | [5] 43.2% and 8.25% | [6] 42.1% and 11.8%

O=[N+]([O-])c1ccc(S(=O)(=O)Cl)cc1
inactive: [1] 53.2% and 20.5% | [2] -3.75% and 6.75% | [3] 30.9% and 44.5% | [4] 35.8% and 23.1% | [5] 28.1% and 6.15% | [6] 52% and 52.5%

COc1cc(NCCCNc2c3ccc(Cl)cc3nc3ccc(OC)cc23)c2ncccc2c1
inactive: [2] -13.9% and 24% | [4] -0.35% and 54.1% | [5] -18.2% and 50.2%
8.15% (inactive) and 70% (active): [3]
-4.6% (inactive) and 85.9% (active): [6]
-3.5% (inactive) and 79.2% (active): [1]

CCCCCCC1OCC(CC)C(CCC)O1 (configuration not stated)
inactive: [1] 24.4% and 2% | [2] 23.6% and 6.9% | [3] 17.1% and -6.05% | [4] -12.2% and -9.7% | [5] 17.2% and 15.2% | [6] 30.4% and -9.4%

O=C(NC(Cc1ccccc1)C(=O)O)OCc1ccccc1 (configuration not stated)
inactive: [1] 4.2% and 0.2% | [2] 23.9% and 6.9% | [3] 12.1% and 1% | [4] -9.35% and -1.55% | [5] 20.7% and -5.15% | [6] 14.7% and 16.9%

CCCCOC(=O)c1ccc(O)cc1
inactive: [1] 25.4% and 23% | [2] -2.95% and -1.8% | [3] 8.7% and -6.55% | [4] 3.55% and -11.2% | [5] 8.75% and 33.6% | [6] 23.4% and 48%

O=C(O)CCSCc1ccccc1
inactive: [1] -25.6% and 8.85% | [2] 0.7% and -6.9% | [3] -23.1% and 1.55% | [4] -31% and -3.5% | [5] -31.4% and -0.2% | [6] -30.3% and -16.1%

NC1CCC(N)CC1 (configuration not stated)
inactive: [1] 7.75% and 9.05% | [2] 10% and -5.85% | [3] 0.2% and 0.75% | [4] -11.8% and -16.1% | [5] 8.65% and 10.4% | [6] -6.35% and 1.4%

Oc1ccc(-c2ccc(O)cc2)cc1
inactive: [1] 36.2% and -18.6% | [2] 2.45% and -3.75% | [3] 7.4% and -17.4% | [4] 19.9% and -27.9% | [5] 11.9% and 12.9% | [6] 13.8% and 19.3%

CCOC(=O)CNC(=O)C(Cc1ccccc1)NC(=O)c1ccccc1N (configuration not stated)
inactive: [1] 14% and 12.7% | [2] -1.7% and -2.6% | [3] -0.1% and 9.95% | [4] -5.4% and -6.3% | [5] 8.7% and 4.45% | [6] 7.25% and 4.15%

COC1OC(COC(=O)NCCCCC(=O)C(F)(F)C(F)(F)C(F)(F)C(F)(F)C(F)(F)C(F)(F)C(F)(F)F)C(O)C(O)C1O (configuration not stated)
inactive: [1] -34.9% and -29.9% | [2] -22.2% and -30.1% | [3] -10% and -11.4% | [4] -2.5% and -8.2% | [5] -18.4% and -26.4% | [6] -2.9% and -3.6%

c1ccc(CSSCc2ccccc2)cc1
inactive: [1] 9.45% and -1.4% | [2] -0.35% and -3.15% | [3] 3% and 1.85% | [4] -5.5% and -8.2% | [5] 4.9% and -9.9% | [6] 15.3% and -14.1%

N=C(N)SCCc1ccccn1
inactive: [1] -30.3% and -8.8% | [2] -27.9% and -24.2% | [3] -35.1% and -28% | [4] -16.1% and -19.4% | [5] -44% and -39.1% | [6] -18.4% and -1.55%

CC(=O)OCC1OC(n2cnc3c(N)ncnc32)C(OC(C)=O)C1OC(C)=O (configuration not stated)
inactive: [1] 3.05% and 8.1% | [2] -8.9% and -3.3% | [3] 18.8% and 0.2% | [4] 14.2% and 11.4% | [5] 5.3% and -0.8% | [6] 18.1% and -0.25%

COC(=O)NC1C(=O)OC(C2OC2(C)C)C1(C)C (configuration not stated)
inactive: [1] -4% and -2.5% | [2] -22.9% and -12.8% | [3] -5.3% and -32.8% | [4] 4.35% and -7.9% | [5] -17.1% and -31.4% | [6] -6.15% and -27.4%
